# Source: PubChem BioAssay AID1259374 (The Scripps Research Institute Molecular Screening Center, 2018)
# Out of some 650,000 compounds screened, about 5,900 (0.91%) were called active. The sample holds actives, similar compounds and a random draw of the others, so the mix is not that of the screen. Unmarked numbers belong to inactive results. Rule as the data show it: active = inhibition above about 50%; inactive = the rest.
# Biological target: Microphthalmia-associated transcription factor (Homo sapiens) (UniProt O75030)
# Test: MITF inhibitors, primary screen, biochemical, AlphaScreen, human (AID 1259374);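 also: 0% = vehicle wells with protein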
# Settings: AlphaScreen MITF homodimerization, bead proximity signal; at 2.6 µM; hits give high values
# Microphthalmia-associated transcription factor (Homo sapiens), sequence (O75030 whole entry, looked up): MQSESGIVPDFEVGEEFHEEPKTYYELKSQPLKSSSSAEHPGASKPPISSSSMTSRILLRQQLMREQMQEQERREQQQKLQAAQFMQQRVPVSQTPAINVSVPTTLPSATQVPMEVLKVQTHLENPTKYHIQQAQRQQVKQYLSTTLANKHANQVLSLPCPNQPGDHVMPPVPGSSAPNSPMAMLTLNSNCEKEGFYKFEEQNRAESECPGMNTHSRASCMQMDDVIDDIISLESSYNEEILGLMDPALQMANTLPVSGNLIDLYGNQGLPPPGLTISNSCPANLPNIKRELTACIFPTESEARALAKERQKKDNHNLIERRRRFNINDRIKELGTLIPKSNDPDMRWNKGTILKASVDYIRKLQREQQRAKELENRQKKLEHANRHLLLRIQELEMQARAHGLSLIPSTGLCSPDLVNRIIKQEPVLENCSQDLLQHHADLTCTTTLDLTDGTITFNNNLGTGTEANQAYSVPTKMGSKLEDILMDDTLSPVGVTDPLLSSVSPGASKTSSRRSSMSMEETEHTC
row,Structure (SMILES),inhibition
1,O=C(c1cccs1)N1CCN(S(=O)(=O)c2ccc(Cl)cc2)CC1,-0.92%
2,CCOc1ccc(CN2CCCN(C)CC2)cc1,60.4% (active)
3,C=CCNCCOCCOc1cc(C)ccc1C(C)(C)C,65.6% (active)
4,C/C(=N\Nc1ccc(Cl)nn1)c1ccccc1O,61.1% (active)
5,O=C(COc1ccccc1)Nc1ccc(N2CCC(NCCc3cccs3)CC2)cc1,8.32%
6,CCc1nnc(NC(=O)CSc2nnc(-c3ccccn3)n2-c2ccccc2C)s1,1.39%
7,Cc1cccc(CSc2n[nH]c(=O)[nH]c2=O)c1,58.5% (active)
8,Cc1ccc2c(c1)-c1c(cnn1CC(=O)NCc1ccccn1)CO2,-4%
9,CCOC(=O)C1CCN(C(=O)c2ccc(N3CC4CC(C3)c3cccc(=O)n3C4)c(NC(=O)c3cccnc3)c2)CC1 (stereo not drawn),-0.93%
10,O=C(NCCc1ccccc1)c1ccc(Cn2c(=S)[nH]c3cc4c(cc3c2=O)OCO4)cc1,13.8%
11,CCSc1ccccc1C(=O)N1CCN(c2ccc(-c3ccccn3)nn2)CC1,121% (active)
12,O=C(NCc1nnc2n1CCN(C1CCSCC1)CC2)c1c(F)cccc1F,17.7%
13,Cc1cc(NC(=O)CSc2ccc(-c3ccccn3)nn2)no1,78.7% (active)
14,CCN1CCN(CCOc2ccc(-c3ccccc3)cc2)CC1,76.4% (active)
15,Cc1cc(OCCN2CCOCC2)nc(N2CCOCC2)n1,5.58%
16,O=Cc1ccc(OCc2ccc([N+](=O)[O-])cc2)c(I)c1,9.55%
17,COc1ccc(C(=O)Nc2ccc3scnc3c2)cc1,-2.75%
18,CN(CC(=O)Nc1ccccc1F)CC(=O)Nc1ccccc1Br,-2.33%
19,CCOC(=O)N/N=C/c1ccc(OS(=O)(=O)c2ccc(C)cc2)c(OC)c1,2.78%
20,CCOc1ccccc1N1CCN(CC2CC3C=CC2C3)CC1 (stereo not drawn),4.32%
21,Clc1c(OCCCNCCN2CCOCC2)ccc2ccccc12,26%
22,Cc1ccccc1-n1c(=S)sc2c(=O)n(-c3ccccc3)c(SCc3cc(=O)n4cc(Cl)ccc4n3)nc21,-24.2%
23,COc1ccc(OCCSc2nnc3nc(C)cc(C)n23)cc1,7.82%
24,NC(=O)c1ccc(N=Cc2cccc(O)c2O)cc1,25.2%

row,Structure (SMILES),inhibition
1,O=C(Cc1cccs1)N/N=C\c1ccc(Cl)c(Cl)c1,-9.59%
2,O=S(=O)(Oc1cccc2cccnc12)N1CCOCC1,-0.47%
3,Cc1ccc(C)c(-n2c(SCCN3CCOCC3)nnc2-c2cccnc2)c1,-3.61%
4,Cc1cc(OCC(O)CN2CCCC2)ccc1Cl (stereo not drawn),8.73%
5,CNC(=O)COC(=O)/C=C/c1ccc(C)o1,18.9%
6,CCc1nc2sc(C(c3ccc(F)cc3)N3CCCC3)c(O)n2n1 (stereo not drawn),-1.32%
7,COC(=O)c1ccccc1NS(=O)(=O)c1ccc2[nH]c(=O)ccc2c1,6.38%
8,O=S(=O)(c1ccc(F)cc1)N1CCN(Cc2ccccc2F)CC1,3%
9,CSc1ccccc1NC(=O)c1cc2nc(-c3ccc(Br)cc3)cc(C(F)(F)F)n2n1,-5.34%
10,CC1(C)CC(=O)C2=C(C1)N(c1cccc(Cl)c1Cl)C1=C(C(=O)CC(C)(C)C1)C2c1ccc(F)c(Br)c1,-2.02%
11,Cc1cc(NC(=O)/C=C/C(=O)N(CC(=O)NC2CCCC2)c2ccc(F)cc2)no1,75% (active)
12,O=C(Nc1cccc(-c2nc3cccnc3s2)c1)C(F)(F)F,-3.61%
13,CCOc1ccccc1NC(=O)c1ccccc1NC(=O)c1ccc(OC)cc1,-3.48%
14,COC(=O)c1ccc(C2C(C(=O)OCCOc3ccccc3)=C(C)NC3=C2C(=O)CCC3)cc1 (stereo not drawn),0.05%
15,Cc1ccc(C(C)(C)C)c(OCCN2CCNCC2)c1,46.6%
16,O=C1N[C@H](Cc2ccccc2)C(=O)N2CCN(C(=O)Oc3ccccc3)C[C@H]12,-5.43%
17,COC(=O)C1(C)NC(c2ccccc2OC)C2C(=O)N(c3ccccc3)C(=O)C21 (stereo not drawn),17.7%
18,CCOC(=O)c1ccc(Nc2ncnc3c2cnn3-c2ccccc2)cc1,15.3%
19,O=C(Nc1cncc(-c2ccncc2)c1)C1COc2cc3ccccc3cc2O1 (stereo not drawn),3.75%
20,COc1cccc(N2C(=O)CC(N3CCN(C)CC3)C2=O)c1 (stereo not drawn),5.95%
21,Cc1ccc2oc(-c3ccc(C)c(NC(=O)c4ccc(Cl)c([N+](=O)[O-])c4)c3)nc2c1,14.9%
22,CCCCc1ccc(Nc2nc3ccccc3nc2NS(=O)(=O)c2ccc(Cl)cc2)cc1,1.24%
23,COc1ccc(NC(=O)C2(N(C)C(=O)Cn3nnnc3N)CCCCC2)cc1,5.13%
24,Nc1nccc(-c2ccc3nc(C4COc5ccc(Br)cc5C4)[nH]c3c2)n1 (stereo not drawn),8.16%

row,Structure (SMILES),inhibition
1,COc1cc(CN(CCN(C)C)Cc2ccccc2)cc(OC)c1,70% (active)
2,OCCNCCCOc1ccc(I)cc1,-4.92%
3,N#Cc1ccc(OCC(=O)Nc2ccccc2Cl)cc1,12.2%
4,Cc1cc(NC(=O)c2ccc(N(C)C)cc2)no1,7.76%
5,CCOc1cc(CN2CCN(C(=O)c3ccccc3F)CC2)ccc1OC,34.4%
6,CC1=C(C#N)C(=O)NC(=O)/C1=C/c1ccc(-c2ccc(Cl)cc2Cl)o1,13.9%
7,CC(=O)N1CCN(C(=O)c2ccc(N3CC4CC(C3)c3cccc(=O)n3C4)c(NC(=O)c3cccnc3)c2)CC1 (stereo not drawn),60% (active)
8,NC(=O)CCn1cc(/C=C2\Cc3ccccc3C2=O)c2ccccc21,-5.7%
9,O=C(CSc1nc(Nc2ccc(F)cc2)c2ccccc2n1)c1ccc(Cl)cc1,10.1%
10,Cc1c(C(=O)c2ccccc2)oc2ccc(NC(=O)C(C)C)cc12,-6.05%
11,OCCC1CN(Cc2ccc(F)c(F)c2)CCN1C1CCCC1 (stereo not drawn),-7.36%
12,Cc1ccc(C(C)C)c(OCCCn2ccnc2)c1,9.69%
13,Cc1ccc(SCC(=O)NCc2nc(-c3ccc(C)cc3)no2)cc1,-3.11%
14,CCOc1cccc(C2C(C(=O)OCCOc3ccccc3)=C(C)NC3=C2C(=O)CCC3)c1 (stereo not drawn),59.2% (active)
15,CCCn1c(SCC(=O)NC2CCCCC2C)nnc1-c1cccnc1 (stereo not drawn),0.55%
16,COc1cccc(CN2CCN(CCCc3ccccc3)CC2CCO)c1 (stereo not drawn),69% (active)
17,COc1ccc(C(=O)COC(=O)c2c3c(nc4ccccc24)CCCC3)cc1OC,0.37%
18,COc1ccccc1CNC(=O)c1ccccc1Br,7.79%
19,CCOC(=O)/C(C#N)=C/c1ccccc1OC,-4.17%
20,O=C(Nc1cccc(NC(=O)c2ccc(S(=O)(=O)N3CCOCC3)cc2)c1)c1ccc(S(=O)(=O)N2CCOCC2)cc1,-11.6%
21,O=C(c1ccccc1)N1CCN(Cc2ccc(Cl)cc2)CC1,48.9%
22,Nc1cccc(-c2ccc(C(=O)Nc3ccc(N4CCOCC4)cc3)s2)c1,13.4%
23,COc1ccc(-c2nc(Nc3cc(OC)c(OC)c(OC)c3)c3[nH]cnc3n2)cc1,63.2% (active)
24,Cc1ccc(OCCN2CCNCC2)cc1C,9.7%

row,Structure (SMILES),inhibition
1,O=C(CCCN1C(=O)/C(=C\c2ccco2)SC1=S)Nc1ccccc1C(=O)O,9.5%
2,CCc1cccc(CC)c1-n1c(CNC(=O)Cc2ccccc2)nnc1SCC(=O)Nc1ccc(OC)cc1,-9.51%
3,COc1cc(CNCc2ccc3c(c2)OCO3)c([N+](=O)[O-])cc1OC,6.83%
4,CCS(=O)(=O)N1CCC(N2CCN(c3ccccc3)CC2)CC1,11.4%
5,CN1CCC(N2CCN(c3ccccc3Cl)CC2)CC1,55.2% (active)
6,COCCNCC(=O)Nc1cccc(C)c1C,-3.31%
7,O=c1c2ccccc2[nH]c(=S)n1NS(=O)(=O)c1ccccc1,0.19%
8,O=C(N/N=C/c1ccc([N+](=O)[O-])cc1)c1cccc(I)c1,10.1%
9,CCC(C)c1ccccc1NC(=O)CN(C)CC(=O)Nc1ccccc1SC (stereo not drawn),89.7% (active)
10,CCC(CO)NCC(O)COCc1ccc(Cl)cc1 (stereo not drawn),-4.49%
11,O=C(NCc1ccccc1)NC(=O)c1cccnc1,22.7%
12,CCNc1nc(NC(C)C)nc(OCCOC(C)=O)n1,-3.21%
13,CN(C)c1cccc(Nc2ccc(-c3cccc(C=O)c3)cn2)c1,50.8% (active)
14,CN1CCN(c2nccnc2-c2cccc(C(=O)NCCO)c2)CC1,4.98%
15,Cc1ccc(/C=C2\SC(=S)N(C(C)C(=O)O)C2=O)o1 (stereo not drawn),69.4% (active)
16,COc1cc(Nc2ncnc3c2nc(N2CCOCC2)n3C(C)C)cc(OC)c1OC,54.5% (active)
17,COc1ccccc1N1C(=O)c2ccc(C(=O)NN3C(=O)c4ccccc4C3=O)cc2C1=O,11.1%
18,CCN(C(=O)c1ccc([N+](=O)[O-])cc1)c1ccccc1,1.44%
19,Cc1ccc(-c2noc(CN(C(C)C)S(=O)(=O)c3ccc(F)cc3)n2)cc1,-1.65%
20,CCOC(=O)C1CCN(c2nc(-c3cccc(C)c3)nc3ccccc23)CC1,0.58%
21,CCCCOc1ccc(OC(=O)c2ccc(-c3ccc(CC)cn3)cc2)cc1,-0.56%
